Laboratory results reported in PubChem BioAssay (EPA / NIEHS).
The source made the active and inactive calls. How the source made its calls: active means hit-call score of the fitted dose curve at least 0.9, where 1 is the maximum; inactive means score below 0.9.

Tests used:
[1] = ATG_GLI_CIS: Attagene CIS-FACTORIAL HepG2 Assay for human Zinc Finger Protein GLI1 (AID 2282945); details: HepG2, Attagene cis-factorial reporter mRNA, GLI element; actives raise or lower the signal
How it was run: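 HepG2 cells transiently transfected with cis-promoter multiplexed reporter units report endogenous transcription factor activity. After 24 h chemical exposure, reporter mRNA was quantified by RT-PCR, 6-FAM labelling, HpaI digestion and capillary electrophoresis, with bidirectional fitting against DMSO.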

[2] = ATG_ISRE_CIS: Attagene CIS-FACTORIAL HepG2 Assay for human Interferon Regulatory Factor 1 (IRF1) binding to an Interferon-Stimulated Response Element (ISRE) (AID 2282948); details: HepG2 ISRE cis-reporter (Attagene), mRNA transcription readout; actives raise or lower the signal
How it was run: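 Uses HepG2 liver cells transfected with cis-regulated reporters and measures mRNA 24 h post-dosing through RT-PCR, primer-extension labelling and capillary electrophoresis, with DMSO as negative control.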

[3] = ATG_M_32_CIS: Attagene CIS-FACTORIAL HepG2 Assay for M32 Transcription Factor (Internal Marker) (AID 2282949); details: HepG2 Attagene cis-factorial M32 reporter, mRNA; actives raise or lower the signal;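 further: background control marker of the multiplexed CIS panel rather than a real target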
How it was run: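 HepG2 human liver cells transiently transfected with cis-promoter-driven multiple reporter transcription units, dosed 24 h. Reporter mRNA quantified by RT-PCR, FAM-labelled primer extension, HpaI digest and capillary electrophoresis; bidirectional fit versus DMSO baseline.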

[4] = ATG_M_06_CIS: Attagene CIS-FACTORIAL HepG2 Assay for M06 Transcription Factor (Internal Marker) (AID 2282950); details: HepG2 Attagene CIS-FACTORIAL M06 internal marker reporter; actives raise or lower the signal
How it was run: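 Fluorescence-labelled RT-PCR products from cis-promoter reporter units, cut with HpaI and resolved by capillary electrophoresis, give the signal. Cells are human HepG2, dosed for 24 h. Serves as background control, fitted relative to DMSO.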

[5] = molecular target: Hepatocyte nuclear factor 6 (Homo sapiens) (UniProt Q9UBC0); test: ATG_HNF6_CIS: Attagene CIS-FACTORIAL HepG2 Assay for human Hepatocyte Nuclear Factor 6 (HNF6) (AID 2282952); details: HepG2 Attagene cis-factorial HNF6 reporter transcription; actives raise or lower the signal
Chain of Hepatocyte nuclear factor 6 (Homo sapiens) (Q9UBC0 whole entry, looked up, the tested form may be a part): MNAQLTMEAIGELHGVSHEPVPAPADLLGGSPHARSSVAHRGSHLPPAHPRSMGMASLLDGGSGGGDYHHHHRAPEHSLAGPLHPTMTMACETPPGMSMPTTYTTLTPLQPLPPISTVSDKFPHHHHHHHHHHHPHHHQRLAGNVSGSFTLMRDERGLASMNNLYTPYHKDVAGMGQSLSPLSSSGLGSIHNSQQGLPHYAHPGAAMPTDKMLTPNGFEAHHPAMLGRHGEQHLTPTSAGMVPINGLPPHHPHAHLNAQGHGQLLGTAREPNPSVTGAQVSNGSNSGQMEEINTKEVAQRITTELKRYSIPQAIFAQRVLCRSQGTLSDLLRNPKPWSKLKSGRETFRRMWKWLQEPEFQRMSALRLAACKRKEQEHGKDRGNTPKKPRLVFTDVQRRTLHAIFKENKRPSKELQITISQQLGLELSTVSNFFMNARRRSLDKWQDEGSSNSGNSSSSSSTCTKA
How it was run: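 First, HepG2 cells were transfected with the multiplexed cis reporter library and dosed with chemical for 24 h. Next, RNA was reverse-transcribed, PCR-amplified and fluorescently labelled. Finally, HpaI-digested fragments were read by capillary electrophoresis.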

[6] = molecular target: Heat shock factor protein 1 (Homo sapiens) (UniProt Q00613); test: ATG_HSE_CIS: Attagene CIS-FACTORIAL HepG2 Assay for human Heat Shock Transcription Factor 1 (HSE) (AID 2282953); details: HepG2 HSE cis-reporter, Attagene RNA transcription; actives raise or lower the signal
Chain of Heat shock factor protein 1 (Homo sapiens) (Q00613 whole entry, looked up): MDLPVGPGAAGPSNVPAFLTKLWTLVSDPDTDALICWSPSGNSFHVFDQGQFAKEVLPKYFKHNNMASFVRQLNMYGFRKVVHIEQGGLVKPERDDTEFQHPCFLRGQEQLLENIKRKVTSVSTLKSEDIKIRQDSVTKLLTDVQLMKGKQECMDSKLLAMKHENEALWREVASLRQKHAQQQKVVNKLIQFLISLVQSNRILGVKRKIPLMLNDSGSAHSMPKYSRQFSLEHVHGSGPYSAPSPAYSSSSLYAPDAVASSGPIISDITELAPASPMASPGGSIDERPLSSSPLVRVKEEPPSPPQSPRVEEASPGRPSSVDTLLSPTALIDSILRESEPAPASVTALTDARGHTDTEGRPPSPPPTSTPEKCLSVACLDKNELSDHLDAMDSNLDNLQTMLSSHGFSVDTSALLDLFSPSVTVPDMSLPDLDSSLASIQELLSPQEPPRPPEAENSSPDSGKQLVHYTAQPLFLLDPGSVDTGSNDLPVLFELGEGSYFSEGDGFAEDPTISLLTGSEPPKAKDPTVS
How it was run: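 After a 24 h incubation with test chemical, transfected HepG2 cells were harvested for RNA; reporter transcripts were measured by RT-PCR and capillary electrophoresis. Values reflect gain or loss of signal relative to DMSO.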

[7] = ATG_MRE_CIS: Attagene CIS-FACTORIAL HepG2 Assay for human Metal Responsive Element (MRE) (AID 2282954); details: HepG2 MRE cis-reporter transcription, Attagene multiplex; actives raise or lower the signal
How it was run: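 Cells were transfected with cis-promoter reporter transcription units, then dosed for 24 h. RNA was reverse-transcribed, amplified, fluorescently labelled and resolved by capillary electrophoresis, and activity was fitted in both directions relative to DMSO.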

[8] = ATG_PBREM_CIS: Attagene CIS-FACTORIAL HepG2 Assay for human Phenobarbital-responsive Enhancer Module (PBREM) (AID 2282955); details: HepG2 PBREM cis-reporter, Attagene multiplexed transcription; actives raise or lower the signal
How it was run: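 HepG2 cells transiently transfected with multiple cis-regulated reporter units measure endogenous transcription factor activity; 24 h compound exposure. Reporter mRNA quantified by RT-PCR, fluorescent labelling, HpaI digestion and capillary electrophoresis; bidirectional fit versus DMSO.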

[9] = molecular target: Paired box protein Pax-6 (Homo sapiens) (UniProt P26367); test: ATG_Pax6_CIS: Attagene CIS-FACTORIAL HepG2 Assay for human Paired Box 6 (PAX6) (AID 2282956); details: HepG2 CIS-FACTORIAL PAX6 reporter transcription, RNA readout; actives raise or lower the signal
Chain of Paired box protein Pax-6 (Homo sapiens) (P26367 whole entry, looked up): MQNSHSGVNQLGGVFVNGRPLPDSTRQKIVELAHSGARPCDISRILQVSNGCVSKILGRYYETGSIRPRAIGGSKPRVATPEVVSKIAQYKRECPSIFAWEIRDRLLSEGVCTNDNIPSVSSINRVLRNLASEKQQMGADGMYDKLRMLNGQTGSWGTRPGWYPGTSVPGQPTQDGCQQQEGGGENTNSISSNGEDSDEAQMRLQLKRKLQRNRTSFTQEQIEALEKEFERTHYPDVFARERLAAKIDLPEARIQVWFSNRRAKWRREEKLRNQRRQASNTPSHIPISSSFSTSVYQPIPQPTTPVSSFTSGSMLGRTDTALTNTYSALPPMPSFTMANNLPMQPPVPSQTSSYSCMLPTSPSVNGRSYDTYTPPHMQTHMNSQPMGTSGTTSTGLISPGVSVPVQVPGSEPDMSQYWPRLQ
How it was run: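 DMSO-referenced bidirectional fits of reporter mRNA fluorescence; HepG2 with transient cis-promoter MRTUs, 24 h post-dose, RT-PCR plus capillary electrophoresis detection.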

[10] = ATG_PXRE_CIS: Attagene CIS-FACTORIAL HepG2 Assay for human Pregnane X Receptor Element (PXRE) (AID 2282957); details: HepG2 Attagene CIS-FACTORIAL PXRE reporter, mRNA; actives raise or lower the signal
How it was run: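 After a 24 h chemical incubation, total RNA from transfected HepG2 cells was reverse-transcribed and reporter cDNA amplified, FAM-labeled, HpaI-digested and sized by capillary electrophoresis. DMSO served as baseline for bidirectional curve fitting.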

[11] = ATG_PPRE_CIS: Attagene CIS-FACTORIAL HepG2 Assay for human Peroxisome Proliferator-activated Response Element (PPRE) (AID 2282958); details: HepG2 PPRE cis-element reporter, Attagene transcription factor profiling; actives raise or lower the signal
How it was run: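 HepG2 cells are transiently transfected with multiplexed cis-promoter reporter units to report endogenous PPAR activity. After 24 h dosing, reporter mRNA is read by RT-PCR and capillary electrophoresis. Fitting is bidirectional against DMSO.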

[12] = ATG_RORE_CIS: Attagene CIS-FACTORIAL HepG2 Assay for human RAR-related Orphan Receptor Element (RORE) (AID 2282959); details: HepG2 Attagene cis-factorial RORE reporter, mRNA; actives raise or lower the signal
How it was run: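 HepG2 cells carrying transiently transfected cis-regulated reporter units; RORE-driven reporter mRNA quantified 24 h post-dosing by RT-PCR, 6-FAM primer extension, HpaI digestion and capillary electrophoresis. Bidirectional fit versus DMSO.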

[13] = ATG_Sox_CIS: Attagene CIS-FACTORIAL HepG2 Assay for human SRY-box transcription factor (SOX) (AID 2282960); details: HepG2 Attagene cis-factorial SOX reporter, mRNA; actives raise or lower the signal
How it was run: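 HepG2 cells transiently transfected with multiple cis-regulated reporter units, then dosed for 24 h. Reporter mRNA quantified by RT-PCR, fluorescent labelling, HpaI digestion and capillary electrophoresis; bidirectional fit versus DMSO.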

[14] = ATG_SREBP_CIS: Attagene CIS-FACTORIAL HepG2 Assay for human Sterol Regulatory Element Binding (SREBP) (AID 2282962); details: HepG2 Attagene cis-factorial SREBP reporter, mRNA; actives raise or lower the signal
How it was run: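 In this cis-format assay, HepG2 liver cells express reporters controlled by promoter elements responsive to native transcription factors. Exposure lasts 24 h; reporter mRNA fluorescence from capillary electrophoresis gives the signal, fitted bidirectionally against DMSO.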

[15] = molecular target: Signal transducer and activator of transcription 3 (Homo sapiens) (UniProt P40763); test: ATG_STAT3_CIS: Attagene CIS-FACTORIAL HepG2 Assay for human Signal Transducer and Activator of Transcription 3 (STAT3) (AID 2282963); details: HepG2, Attagene cis-factorial STAT3 reporter transcription; actives raise or lower the signal
Chain of Signal transducer and activator of transcription 3 (Homo sapiens) (P40763 whole entry, looked up): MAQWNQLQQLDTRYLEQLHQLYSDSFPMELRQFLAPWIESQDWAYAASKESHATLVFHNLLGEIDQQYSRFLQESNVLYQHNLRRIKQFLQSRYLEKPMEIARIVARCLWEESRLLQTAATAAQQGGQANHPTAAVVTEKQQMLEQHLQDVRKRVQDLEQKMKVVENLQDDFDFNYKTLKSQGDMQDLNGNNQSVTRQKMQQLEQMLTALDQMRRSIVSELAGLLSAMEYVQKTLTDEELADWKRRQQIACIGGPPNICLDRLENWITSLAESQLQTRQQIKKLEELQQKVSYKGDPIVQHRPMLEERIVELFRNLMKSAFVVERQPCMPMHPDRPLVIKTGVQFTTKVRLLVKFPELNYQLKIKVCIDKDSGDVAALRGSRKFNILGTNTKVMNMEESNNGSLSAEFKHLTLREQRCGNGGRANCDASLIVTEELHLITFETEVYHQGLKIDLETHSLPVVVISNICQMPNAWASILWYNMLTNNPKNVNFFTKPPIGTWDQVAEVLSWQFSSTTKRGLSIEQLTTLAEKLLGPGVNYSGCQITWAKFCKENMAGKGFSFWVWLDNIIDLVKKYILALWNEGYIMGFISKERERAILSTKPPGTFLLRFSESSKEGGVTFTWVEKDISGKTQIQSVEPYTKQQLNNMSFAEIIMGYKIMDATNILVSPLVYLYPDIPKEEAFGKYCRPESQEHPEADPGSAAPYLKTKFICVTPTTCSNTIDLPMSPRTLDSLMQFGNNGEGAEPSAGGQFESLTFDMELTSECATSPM
How it was run: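 HepG2, MRTU-transfected, 24 h dosing. RNA → RT → PCR → FAM label → HpaI → CE. Bidirectional fit vs DMSO.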

[16] = molecular target: Hypoxia-inducible factor 1-alpha (Homo sapiens) (UniProt Q16665); test: ATG_HIF1a_CIS: Attagene CIS-FACTORIAL HepG2 Assay for human Hypoxia Inducible Factor 1 (HIF1A) (AID 2282951); details: HepG2 Attagene cis-factorial HIF1a reporter transcription; actives raise or lower the signal
Chain of Hypoxia-inducible factor 1-alpha (Homo sapiens) (Q16665 whole entry, looked up): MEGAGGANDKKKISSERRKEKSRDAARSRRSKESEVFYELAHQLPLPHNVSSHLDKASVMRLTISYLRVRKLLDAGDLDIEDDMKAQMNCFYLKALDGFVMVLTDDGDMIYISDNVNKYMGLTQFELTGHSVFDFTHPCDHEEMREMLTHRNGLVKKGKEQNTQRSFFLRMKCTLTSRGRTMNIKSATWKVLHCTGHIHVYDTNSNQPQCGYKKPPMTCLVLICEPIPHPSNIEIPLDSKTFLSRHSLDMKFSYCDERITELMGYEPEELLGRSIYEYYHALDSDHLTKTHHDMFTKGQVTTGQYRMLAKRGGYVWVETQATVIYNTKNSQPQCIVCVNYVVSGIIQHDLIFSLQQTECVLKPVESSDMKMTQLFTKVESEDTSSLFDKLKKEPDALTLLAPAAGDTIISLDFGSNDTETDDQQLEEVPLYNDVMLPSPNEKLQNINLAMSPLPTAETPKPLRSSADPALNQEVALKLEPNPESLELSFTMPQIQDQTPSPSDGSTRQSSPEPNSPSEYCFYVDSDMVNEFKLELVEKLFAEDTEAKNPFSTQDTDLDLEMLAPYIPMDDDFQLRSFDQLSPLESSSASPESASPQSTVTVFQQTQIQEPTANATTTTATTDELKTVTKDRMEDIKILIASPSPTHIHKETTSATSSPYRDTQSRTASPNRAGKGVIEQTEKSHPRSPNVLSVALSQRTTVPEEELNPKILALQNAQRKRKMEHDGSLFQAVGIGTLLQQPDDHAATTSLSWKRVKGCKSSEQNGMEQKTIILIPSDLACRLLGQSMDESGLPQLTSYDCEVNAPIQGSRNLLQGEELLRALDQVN
How it was run: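 HepG2 cells transiently transfected with multiple cis-regulated reporter transcription units measure endogenous transcription factor activity. After 24 h exposure, reporter mRNA is quantified by RT-PCR with 6-FAM labelling, HpaI digestion and capillary electrophoresis. Bidirectional fitting against DMSO.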

[17] = molecular target: Transcription factor Sp1 (Homo sapiens) (UniProt P08047); test: ATG_Sp1_CIS: Attagene CIS-FACTORIAL HepG2 Assay for human Specificity Protein 1 (Sp1) (AID 2282961); details: HepG2 Sp1 cis-reporter transcription, actives raise or lower the signal
Chain of Transcription factor Sp1 (Homo sapiens) (P08047 whole entry, looked up): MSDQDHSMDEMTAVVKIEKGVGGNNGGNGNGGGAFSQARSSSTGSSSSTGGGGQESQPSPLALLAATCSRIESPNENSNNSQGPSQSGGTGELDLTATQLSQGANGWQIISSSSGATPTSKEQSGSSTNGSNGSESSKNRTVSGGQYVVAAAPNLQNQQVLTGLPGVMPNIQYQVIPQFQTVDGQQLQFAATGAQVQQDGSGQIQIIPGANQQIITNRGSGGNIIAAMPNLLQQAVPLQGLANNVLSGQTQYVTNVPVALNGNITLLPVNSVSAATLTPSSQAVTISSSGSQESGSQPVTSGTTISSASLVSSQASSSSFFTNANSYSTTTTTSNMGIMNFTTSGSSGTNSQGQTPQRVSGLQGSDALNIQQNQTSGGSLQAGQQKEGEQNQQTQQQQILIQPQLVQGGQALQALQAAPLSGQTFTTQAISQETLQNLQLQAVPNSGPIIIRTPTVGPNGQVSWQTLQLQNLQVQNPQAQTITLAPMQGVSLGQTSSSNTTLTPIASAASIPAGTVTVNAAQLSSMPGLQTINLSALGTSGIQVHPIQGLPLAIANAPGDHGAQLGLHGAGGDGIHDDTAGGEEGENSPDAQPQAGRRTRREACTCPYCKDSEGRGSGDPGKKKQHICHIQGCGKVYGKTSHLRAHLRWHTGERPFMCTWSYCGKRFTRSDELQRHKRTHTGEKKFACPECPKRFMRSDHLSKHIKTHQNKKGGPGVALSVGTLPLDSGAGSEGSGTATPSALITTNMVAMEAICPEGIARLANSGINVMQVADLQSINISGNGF
How it was run: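 HepG2 cells transiently transfected with multiplexed cis-regulated reporter constructs, chemical exposure 24 h. Reporter mRNA quantified by RT-PCR with capillary electrophoresis; bidirectional fit relative to DMSO.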

[18] = ATG_TA_CIS: Attagene CIS-FACTORIAL HepG2 Assay for human TA Basal Promoter (AID 2282964); details: HepG2 Attagene CIS-factorial TA basal promoter reporter; actives raise or lower the signal
How it was run: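 Multiplexed mRNA reporter assay, HepG2, 24 h. Reporter cDNA amplified, 6-FAM primer-extended, HpaI-cut, CE-sized; DMSO = negative control and baseline.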

Measured: AC50

NC(=O)NC(N)=O
not listed: [16] | [17] | [18]
inactive: all other assays above

CCCCCc1cccc(=O)o1
active: [10] 25.1 µM
not listed: [4]
inactive: all other assays above

CCC(C)C1CCCCC1=O (stereo not drawn)
not listed: [4] | [12]
inactive: all other assays above

OCC=Cc1ccccc1
active: [10] 33.1 µM
not listed: [5] | [8] | [11] | [12]
inactive: all other assays above

OCCN1CCOCC1
not listed: [12] | [16]
inactive: all other assays above

CC1=CCC(C(C)C)=CC1
active: [3] 69.4 µM
not listed: [4] | [11] | [12] | [17]
inactive: all other assays above

CC(=O)Oc1c(C)c(C)c2c(c1C)CC[C@@](C)(CCC[C@H](C)CCC[C@H](C)CCCC(C)C)O2
not listed: [16]
inactive: all other assays above

C=C(C)C(=O)OCCN(C)C
not listed: [5] | [15] | [16]
inactive: all other assays above

CC(=O)OC(C)(C)C1CC=C(C)CC1 (stereo not drawn)
active: [10] 36.9 µM
not listed: [4] | [15]
inactive: all other assays above

CCCCCCCCCC(=O)OCC
not listed: [12] | [16]
inactive: all other assays above

CCCCCCCCCCCCS
active: [10] 33.4 µM | [14] 33.4 µM
not listed: [4] | [5] | [7]
inactive: all other assays above

C=CC(C)CCCC(C)(C)O (stereo not drawn)
not listed: [4] | [6] | [12]
inactive: all other assays above

CC(=O)CCC=C(C)CCC=C(C)C
active: [10] 6.98 µM
not listed: [11] | [13] | [16]
inactive: all other assays above

CC(=O)OC(C)(C)C
not listed: [4] | [8]
inactive: all other assays above

COC(=O)c1ccc(C(=O)OC)cc1
not listed: [5] | [6] | [11] | [15]
inactive: all other assays above

CCOC(=O)CCCCCCCCC(=O)OCC
not listed: [4] | [11]
inactive: all other assays above

CC(C)CCCC(C)(C)O
not listed: [6] | [16]
inactive: all other assays above
